# Measurements taken from PubChem BioAssay.
# Activity calls are given as the source filed them.
# Assays:
# [1] = binders of probe aFSTL3 on microarray, primary screen, stem cell growth factor project, biochemical, small-molecule microarray, fluorescence 635/667 (AID 1064); details: higher = more signal;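 further: measures binding of the biotinylated anti-FSTL3 antibody to printed compounds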
# [2] = binders from COS7 lysate, DM2A8 probe, primary screen, torsin A project, cell lysate, small-molecule microarray, fluorescence 635/667 (AID 1065); details: higher = more signal, COS7 lysate expressing mutant human TOR1A
# [3] = binders of probe aFGF2 on microarray, primary screen, stem cell growth factor project, biochemical, small-molecule microarray, fluorescence 635/667 (AID 1067); details: higher = more signal;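 further: measures binding of biotinylated aFGF2 protein to printed compounds on slides; z-score merges feature fluorescence and signal-to-noise across triplicate slides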
# [4] = binders of probe aFGF10 on microarray, primary screen, stem cell growth factor project, biochemical, small-molecule microarray, fluorescence 635/667 (AID 1071); details: higher = more signal;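 further: score merges 667 nm spot intensity and signal to noise from triplicate slides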
# [5] = target: Neurogenic locus notch homolog protein 2 (Homo sapiens) (UniProt Q04721); assay: Notch2 binders on small-molecule microarrays, primary screen, biochemical, small-molecule microarray, 635 nm fluorescence, stem cell growth factors (AID 1073); details: Notch2 binding, higher = more signal
# Sequence of Neurogenic locus notch homolog protein 2 (Homo sapiens) (Q04721 whole entry, looked up, canonical isoform): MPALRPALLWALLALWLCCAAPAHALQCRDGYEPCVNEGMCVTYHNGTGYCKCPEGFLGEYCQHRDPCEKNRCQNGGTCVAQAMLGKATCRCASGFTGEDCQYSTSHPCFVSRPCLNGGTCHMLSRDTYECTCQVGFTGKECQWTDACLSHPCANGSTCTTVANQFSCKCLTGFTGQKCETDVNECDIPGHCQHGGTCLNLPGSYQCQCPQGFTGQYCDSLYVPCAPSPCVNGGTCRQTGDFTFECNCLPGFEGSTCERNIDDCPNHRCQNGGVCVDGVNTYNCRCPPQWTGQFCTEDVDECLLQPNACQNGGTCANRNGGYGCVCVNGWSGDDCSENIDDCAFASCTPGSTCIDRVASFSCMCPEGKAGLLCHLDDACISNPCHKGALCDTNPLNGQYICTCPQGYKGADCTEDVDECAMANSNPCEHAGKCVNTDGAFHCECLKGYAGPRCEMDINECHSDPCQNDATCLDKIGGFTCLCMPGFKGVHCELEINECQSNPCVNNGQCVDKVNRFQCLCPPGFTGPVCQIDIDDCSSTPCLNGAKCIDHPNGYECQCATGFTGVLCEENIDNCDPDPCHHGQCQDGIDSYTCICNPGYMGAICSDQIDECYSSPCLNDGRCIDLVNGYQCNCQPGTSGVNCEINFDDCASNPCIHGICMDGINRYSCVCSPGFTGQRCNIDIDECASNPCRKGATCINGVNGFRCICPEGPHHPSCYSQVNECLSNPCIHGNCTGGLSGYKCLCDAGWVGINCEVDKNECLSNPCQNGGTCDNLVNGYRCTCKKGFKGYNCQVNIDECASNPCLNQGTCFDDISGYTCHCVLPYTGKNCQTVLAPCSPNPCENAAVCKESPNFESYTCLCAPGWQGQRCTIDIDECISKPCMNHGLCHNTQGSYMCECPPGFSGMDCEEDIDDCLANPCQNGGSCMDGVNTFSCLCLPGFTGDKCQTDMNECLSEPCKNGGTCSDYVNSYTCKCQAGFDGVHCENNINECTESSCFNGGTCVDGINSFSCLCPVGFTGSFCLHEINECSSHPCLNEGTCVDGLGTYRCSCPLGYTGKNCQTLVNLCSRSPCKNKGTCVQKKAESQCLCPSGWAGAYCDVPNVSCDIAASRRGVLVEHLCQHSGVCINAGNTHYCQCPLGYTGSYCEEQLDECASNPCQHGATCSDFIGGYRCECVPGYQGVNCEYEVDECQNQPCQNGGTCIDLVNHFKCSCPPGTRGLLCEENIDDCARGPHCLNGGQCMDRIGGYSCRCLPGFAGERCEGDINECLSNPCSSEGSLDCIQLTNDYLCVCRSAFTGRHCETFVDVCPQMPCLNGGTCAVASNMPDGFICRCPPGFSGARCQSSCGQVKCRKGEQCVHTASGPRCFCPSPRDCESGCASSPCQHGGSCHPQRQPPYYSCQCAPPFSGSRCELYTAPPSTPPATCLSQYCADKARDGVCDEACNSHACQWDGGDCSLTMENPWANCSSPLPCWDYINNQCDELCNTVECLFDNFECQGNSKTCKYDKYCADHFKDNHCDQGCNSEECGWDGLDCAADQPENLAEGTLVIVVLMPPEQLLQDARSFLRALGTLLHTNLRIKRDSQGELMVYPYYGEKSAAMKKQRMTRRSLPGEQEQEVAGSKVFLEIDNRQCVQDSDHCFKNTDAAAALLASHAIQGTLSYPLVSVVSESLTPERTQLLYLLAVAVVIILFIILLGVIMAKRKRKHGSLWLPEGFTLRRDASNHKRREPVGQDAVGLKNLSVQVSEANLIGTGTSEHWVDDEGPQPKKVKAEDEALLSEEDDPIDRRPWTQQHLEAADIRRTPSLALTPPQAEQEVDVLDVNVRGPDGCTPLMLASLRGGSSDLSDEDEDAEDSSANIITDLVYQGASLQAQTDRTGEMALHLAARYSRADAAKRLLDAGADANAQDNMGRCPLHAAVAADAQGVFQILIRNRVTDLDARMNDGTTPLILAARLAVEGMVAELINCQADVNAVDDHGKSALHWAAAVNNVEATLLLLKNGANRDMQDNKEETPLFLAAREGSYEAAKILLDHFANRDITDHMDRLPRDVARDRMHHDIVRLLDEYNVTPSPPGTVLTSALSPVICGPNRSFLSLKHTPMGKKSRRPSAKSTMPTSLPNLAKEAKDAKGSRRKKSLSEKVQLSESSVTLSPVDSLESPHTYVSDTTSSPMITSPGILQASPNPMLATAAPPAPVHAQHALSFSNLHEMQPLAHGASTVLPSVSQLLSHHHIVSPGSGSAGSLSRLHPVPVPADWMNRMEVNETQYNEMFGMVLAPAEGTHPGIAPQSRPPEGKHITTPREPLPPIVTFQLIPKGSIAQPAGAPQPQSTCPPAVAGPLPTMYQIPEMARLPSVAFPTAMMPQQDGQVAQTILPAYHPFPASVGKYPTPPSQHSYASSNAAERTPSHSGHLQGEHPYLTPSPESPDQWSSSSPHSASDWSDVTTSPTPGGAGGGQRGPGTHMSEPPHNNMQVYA
# [6] = target: Pro-neuregulin-1, membrane-bound isoform (Homo sapiens) (UniProt Q02297); assay: NRG1 binders on small-molecule microarrays, primary screen, psychiatric disease protein project, biochemical, small-molecule microarray, fluorescence 635/667 (AID 1075); details: NRG1 binding, 635 nm fluorescence, higher = more signal;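 further: score combines 667 nm spot fluorescence with signal to noise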
# Sequence of Pro-neuregulin-1, membrane-bound isoform (Homo sapiens) (Q02297 whole entry, looked up, the tested form may be a part, canonical isoform): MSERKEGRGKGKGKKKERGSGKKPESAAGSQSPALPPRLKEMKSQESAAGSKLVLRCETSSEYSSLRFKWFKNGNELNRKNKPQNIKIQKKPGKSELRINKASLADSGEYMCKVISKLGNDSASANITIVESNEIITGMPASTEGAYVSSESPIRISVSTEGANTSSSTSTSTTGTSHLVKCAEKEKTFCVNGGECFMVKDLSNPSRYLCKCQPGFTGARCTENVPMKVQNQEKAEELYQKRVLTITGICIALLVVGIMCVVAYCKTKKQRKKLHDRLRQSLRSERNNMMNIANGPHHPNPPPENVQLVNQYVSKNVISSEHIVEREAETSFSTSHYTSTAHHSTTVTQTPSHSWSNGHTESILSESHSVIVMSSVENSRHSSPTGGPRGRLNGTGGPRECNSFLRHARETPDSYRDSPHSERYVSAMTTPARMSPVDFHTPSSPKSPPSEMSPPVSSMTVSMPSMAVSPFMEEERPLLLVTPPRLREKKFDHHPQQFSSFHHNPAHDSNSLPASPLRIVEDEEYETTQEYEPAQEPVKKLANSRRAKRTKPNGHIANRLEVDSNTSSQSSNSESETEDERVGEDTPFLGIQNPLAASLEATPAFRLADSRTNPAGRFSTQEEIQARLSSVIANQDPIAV
# [7] = test system: Neuregulin-1 EGF-like domain; assay: binders of neuregulin-1 EGF-like domain, primary screen, biochemical, small-molecule microarray, 635 nm fluorescence (AID 1081); details: small-molecule microarray binding, higher = more signal;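 further: binding of the protein to compounds printed on small-molecule microarray slides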
# [8] = FRG1 promoter luciferase signal modulators, primary screen, FRG1 inhibition for FSHD, cell-based, C2C12 myotubes, firefly/Renilla luciferase, luminescence (AID 1084); details: higher = more signal, called active from +8 up or from −8 down
# [9] = binders of probe aFST on microarray, primary screen, stem cell growth factor project, biochemical, small-molecule microarray, fluorescence 635/667 (AID 1086); details: higher = more signal;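 further: score merges 667 nm fluorescence with signal-to-noise of each printed compound spot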
# [10] = binders of probe aHhip on microarray, primary screen, stem cell growth factor project, biochemical, small-molecule microarray, fluorescence 635/667 (AID 1087); details: higher = more signal;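 further: score merges spot fluorescence at 667nm with spot signal to noise ratio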
# [11] = test system: PRMT1 (protein arginine N-methyltransferase 1); assay: PRMT1 binders on small-molecule microarrays, primary screen, biochemical, small-molecule microarray, 635 nm fluorescence (AID 1088); details: small-molecule microarray binding, higher = more signal;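 further: binding of Prmt1 protein to compounds spotted on small-molecule microarray slides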
# [12] = yeast growth modulation, basal conditions, primary screen, YJM789 clinical isolate, OD600, 24 h (AID 1089);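 further: growth of clinical yeast isolate S. cerevisiae YJM 789 seeded 1000 cells per well; test concentration not given here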; details: S. cerevisiae YJM789 growth, higher = more signal, called active from +8 up or from −8 down
# [13] = fission yeast growth modulation, primary screen, strain 972, OD600, 24 h, no modulator (AID 1090);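 further: basal condition with compound alone and no growth modifier present; test concentration not given here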; details: S. pombe 972 growth, higher = more signal, called active from +8 up or from −8 down
# [14] = S. cerevisiae growth modulation with rapamycin, primary screen, strain BY4716, OD600, 96 h (AID 1091); details: higher = more signal, called active from +8 up or from −8 down; further: test concentration not given here
# [15] = target: Torsin-1A-interacting protein 2 (Homo sapiens) (UniProt Q8NFQ8); assay: LULL1 binders on small-molecule microarray, primary screen, cell lysate, human LULL1 lysate, 635/667 nm fluorescence (AID 1092); details: hLULL1 lysate binding, 635 nm fluorescence, higher = more signal;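 further: probe is lysate of COS7 cells overexpressing human LULL1; score merges per-feature 667 nm fluorescence with signal-to-noise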
# Sequence of Torsin-1A-interacting protein 2 (Homo sapiens) (Q8NFQ8 whole entry, looked up): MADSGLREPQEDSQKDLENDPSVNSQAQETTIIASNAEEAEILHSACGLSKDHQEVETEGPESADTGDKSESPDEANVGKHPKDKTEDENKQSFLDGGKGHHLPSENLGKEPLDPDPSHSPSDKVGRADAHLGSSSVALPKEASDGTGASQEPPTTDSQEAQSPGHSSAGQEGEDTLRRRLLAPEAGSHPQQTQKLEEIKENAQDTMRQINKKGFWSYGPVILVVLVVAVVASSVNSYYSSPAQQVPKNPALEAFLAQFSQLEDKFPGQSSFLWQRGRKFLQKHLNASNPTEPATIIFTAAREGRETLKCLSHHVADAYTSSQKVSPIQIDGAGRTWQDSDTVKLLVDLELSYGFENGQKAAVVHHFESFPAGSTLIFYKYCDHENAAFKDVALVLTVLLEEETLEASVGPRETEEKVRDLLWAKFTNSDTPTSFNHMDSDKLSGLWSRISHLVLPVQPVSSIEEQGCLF
# [16] = E. coli growth modulation, two-sided OD650, primary screen, E. coli filamentation project, strain DRC41, 24 h (AID 1093); details: OD650, 24 h, higher = more signal, called active from +8 up or from −8 down;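 further: MC1000 strain lacking acrAB efflux and sulA so SOS filamentation is blocked; test concentration not given here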
# [17] = small-molecule microarray binders of probe aLefty2, primary screen, biochemical, biotinylated probe, 635/667 nm fluorescence (AID 1094); details: higher = more signal;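 further: score merges spot fluorescence near 667 nm with spot signal-to-noise ratio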
# [18] = test system: Noggin (protein binding on small-molecule microarray); assay: Noggin binders on small-molecule microarray, primary screen, biochemical, 635/667 nm fluorescence (AID 1095); details: 635 nm fluorescence, higher = more signal;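 further: score merges 667 nm feature fluorescence with signal to noise over triplicate slides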
# [19] = target: Neurogenic locus notch homolog protein 3 (Homo sapiens) (UniProt Q9UM47); assay: NOTCH3 binders on small-molecule microarray, primary screen, biochemical, 635/667 nm fluorescence (AID 1096); details: NOTCH3 binding, 635 nm fluorescence, higher = more signal
# [20] = small-molecule microarray binders of probe aEGFR, primary screen, biochemical, biotinylated probe, 635/667 nm fluorescence (AID 1097); details: higher = more signal;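 further: probe is a biotinylated anti-EGFR antibody binding compounds printed on slides; score combines fluorescence near 667 nm and signal to noise of each spot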
SMILES,composite z-score [1],composite z-score [2],composite z-score [3],composite z-score [4],composite z-score [5],composite z-score [6],composite z-score [7],z-score [8],composite z-score [9],composite z-score [10],composite z-score [11],z-score [12],z-score [13],z-score [14],composite z-score [15],z-score [16],composite z-score [17],composite z-score [18],composite z-score [19],composite z-score [20]
Cc1ccc(C(C)CC(O)C2C=CC3C(=O)N(c4ccccc4)C(=O)C3N2Nc2ccc(C#N)cc2)o1 (stereo not given),0.0794,-0.28,0.0489,0.954,1.7,1.88,1.08,-0.629 (inactive),0.998,-0.283,1.55,-26 (active),-16.8 (active),-3.16 (inactive),3.46,-0.0931 (inactive),0.188,0.383,1.13,0.122
C=C(/C(=C/C[C@H](OC(=O)c1ccncc1)c1cccc(OCCO)c1)c1cnc2ccccc2c1)C(C)C,0.0581,0.857,-0.0448,1.34,1.41,1.07,0.884,-2.64 (inactive),0.157,0.0695,1.54,-25.3 (active),-20.3 (active),-4.3 (inactive),1.21,-0.315 (inactive),-0.115,1.85,1.07,-0.0578
CN1C(=O)[C@@]2(Cc3ccccc3)N=C(c3ccc(OCCCO)cc3)O[C@H]2c2ccccc21,0.331,0.295,0.0175,0.261,0.921,0.501,1.21,-2.02 (inactive),0.511,-0.156,1.56,-1.28 (inactive),-4.11 (inactive),0.843 (inactive),2.94,0.291 (inactive),0.109,0.955,1,-0.0982
COCCOC(=O)N1C(=O)[C@@]2(c3ccccc31)[C@H](c1ccccc1OCCO)N1[C@H](c3ccccc3)[C@H](c3ccccc3)OC(=O)[C@H]1[C@@H]2C(=O)N1CCCCCCC1,4.11,2.32,0.959,1.32,1.78,2.25,1.39,-3.81 (inactive),3.36,2.53,1.54,1.3 (inactive),1.35 (inactive),5.52 (inactive),4.47,-0.489 (inactive),1.97,1.78,1,1.48
O=C1N[C@@H](Cc2ccccc2)C(=O)N2[C@@H]1C[C@@H](C(=O)O)[C@H]2c1ccc(O)cc1,0.106,0.726,-0.0773,0.473,0.0865,1.77,1.37,4.65 (inactive),0.661,-0.257,1.19,-0.0447 (inactive),-0.701 (inactive),-0.54 (inactive),2.41,1.54 (inactive),0.391,1.5,1.11,0.335
CC(=O)NCCCC[C@@H]1NC(=O)[C@H]2C[C@@H](C(=O)NCCCCCNC(=O)CS)[C@@H](c3cccc(OCCO)c3)N2C1=O,-0.0107,0.487,-0.133,-0.379,-0.544,-0.352,1.03,0.824 (inactive),-0.203,-0.0074,0.896,0.778 (inactive),0.0625 (inactive),0.0709 (inactive),3.18,-0.418 (inactive),-0.184,0.52,0.059,-0.104
CC(C)CNC(=O)[C@@]1(c2ccc([N+](=O)[O-])cc2)CC(=O)N(C2CCCCC2)[C@@H]1c1ccc(CO)cc1,0.574,0.219,0.0353,-0.0872,0.554,0.452,1.26,-0.639 (inactive),0.859,-0.132,0.566,-0.563 (inactive),-0.514 (inactive),-0.548 (inactive),2.54,0.861 (inactive),0.136,-0.318,-0.0858,-0.0989
COCCCNC(=O)[C@@]1(Sc2ccc(C)cc2)CC(=O)N(C(C)C)[C@@H]1c1ccc(CO)cc1I,0.438,-0.107,0.0854,0.606,-0.622,1.89,1.25,-1.2 (inactive),-0.307,-0.0581,1.31,-0.436 (inactive),-2.98 (inactive),0.445 (inactive),2.53,-2.04 (inactive),-0.0225,-0.926,-0.365,-0.21
O=C1C2C=CC(C(O)c3ccc(I)cc3)N(Nc3ccccc3)C2C(=O)N1c1ccccc1 (stereo not given),0.996,0.404,0.106,0.368,1.54,2.13,1.22,-1.92 (inactive),1.27,-0.0988,1.34,-0.165 (inactive),0.912 (inactive),0.879 (inactive),3.31,-0.882 (inactive),0.265,-0.369,0.82,0.0352
NCCCCCNC(=O)[C@H]1C[C@H]2C(=O)N[C@@H](Cc3ccccc3)C(=O)N2[C@H]1c1ccc(O)cc1,2.14,-0.045,0.175,0.199,0.685,1.73,0.573,0.902 (inactive),1.46,0.883,0.584,0.5 (inactive),-0.335 (inactive),-0.578 (inactive),1.92,0.0565 (inactive),0.887,0.521,0.423,0.151
CCCCCN1CC=CC23O[C@@H]4/C=C\CCC(C)OC(=O)C4[C@H]2C(=O)N(CCCCCCO)[C@@H]3C1=O (stereo not given in full),-0.146,-0.355,-0.129,-0.248,-0.641,1.89,1.4,-0.0224 (inactive),-0.183,-0.0994,0.523,0.735 (inactive),0.157 (inactive),-0.635 (inactive),1.79,1.24 (inactive),-0.119,0.296,0.109,-0.126
CC(C)C(CO)N1C(=O)[C@@H]2[C@H]3C(=O)OCC=C[C@H]3OC23C=CCN(C(C)(C)C)C(=O)[C@@H]13 (stereo not given in full),-0.0718,-0.141,-0.155,-0.724,-0.456,-0.807,-1.03,-0.221 (inactive),-0.346,-0.128,-0.0274,0.027 (inactive),0.0191 (inactive),0.754 (inactive),-0.963,-0.7 (inactive),-0.168,-0.122,-0.0022,-0.144
O=C1OCCC/C=C\[C@H]2OC34C=CCN(c5ccc6ccccc6c5)C(=O)[C@H]3N(CCCO)C(=O)[C@@H]4C12 (stereo not given in full),-0.0204,0.994,-0.101,-0.316,-0.631,0.437,0.626,1.2 (inactive),-0.72,-0.12,0.463,-1.59 (inactive),-0.647 (inactive),-0.597 (inactive),0.969,-0.377 (inactive),-0.091,-0.534,0.0065,-0.195
O=C1NC(=O)C2C1C=CC(C(O)c1ccccn1)N2Nc1ccc(Cl)cc1Cl (stereo not given),-0.0358,-0.0795,-0.0132,0.895,1.16,1.36,0.626,0.362 (inactive),0.737,0.154,0.195,-1.09 (inactive),0.154 (inactive),-0.458 (inactive),3.35,-0.402 (inactive),0.091,-0.291,0.259,-0.0271
CCCNC(=O)[C@@]1(Sc2ccc(C)cc2)CC(=O)N(C(C)C)[C@@H]1c1ccc(CO)cc1I,1.2,0.0023,-0.104,-0.77,-1.06,1.98,-0.0039,-0.733 (inactive),-0.433,-0.0994,1.28,-1.08 (inactive),-0.877 (inactive),1.79 (inactive),2.73,-0.157 (inactive),0.0444,-0.719,-1.2,-0.252
C=C(/C(=C/C[C@@H](OC(=O)c1ccncc1)c1cccc(OCCO)c1)c1cnc2ccccc2c1)C(C)C,0.21,0.375,-0.123,1.15,1.22,0.788,1.17,2.61 (inactive),0.573,-0.116,1.55,-2.06 (inactive),-1.77 (inactive),1.29 (inactive),2.03,0.915 (inactive),-0.0042,1.27,1.02,0.074
COCC(=C=CC[C@@H](O)c1cccc(OCCO)c1)CCO,-0.117,0.0969,-0.11,0.674,0.234,0.678,1.02,0.604 (inactive),0.101,-0.0074,0.783,0.0995 (inactive),0.114 (inactive),-0.0032 (inactive),0.939,0.0464 (inactive),-0.171,0.225,0.669,0.102
C=CCNC(=O)[C@H]1[C@@H]2C(=O)O[C@@H](c3ccccc3)[C@@H](c3ccccc3)N2[C@@H](c2ccc(O)cc2)[C@]12C(=O)N(C(=O)OCCOC)c1ccc(C#CCC(C(=O)OC)C(=O)OC)cc12,-0.114,0.85,-0.0422,0.453,0.719,0.225,1.21,0.172 (inactive),0.376,-0.162,1.56,0.106 (inactive),1.57 (inactive),5.5 (inactive),2.11,0.301 (inactive),-0.0229,1.2,1.11,0.0551
COC(=O)c1c2oc(c1C(=O)OC)C(=O)N1CCC[C@H]1Cn1nncc1CN(Cc1ccccc1)C(=O)N[C@H](CO)CC2,1.31,0.0712,-0.0597,0.627,0.201,0.655,0.803,-0.606 (inactive),-0.152,-0.353,0.97,0.955 (inactive),-0.086 (inactive),0.613 (inactive),0.983,1.24 (inactive),-0.116,0.743,0.2,0.471
COCCOC(=O)N1C(=O)[C@@]2(c3cc(C#Cc4ccc(OC)cc4)ccc31)[C@H](C(=O)NC[C@H](O)c1ccccc1)[C@H]1C(=O)O[C@H](c3ccccc3)[C@H](c3ccccc3)N1[C@@H]2c1ccc(OCCO)cc1,-0.157,0.946,-0.12,0.912,1.12,1.46,1.28,0.643 (inactive),0.41,-0.0994,1.54,1.62 (inactive),1.74 (inactive),7.18 (inactive),2.87,1.38 (inactive),-0.0412,1.32,1.04,-0.0532
